Source: PubChem (National Center for Advancing Translational Sciences (NCATS))
AmpC inh no detg: qHTS Inhibitors of AmpC Beta-Lactamase (assay without detergent). P00811. AmpC nitrocefin hydrolysis, absorbance 480 nm, 0.0001% Triton. Potency, µM (highest dose often 57.1 µM), for inactives: top-dose activity change, negative = inhibition, usual class: inhibitors. 0.52% of 330,000 active. AID 485341, 2010;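 also: plate controls were no compound for no effect and no enzyme for full effect; nearly all actives have a fitted effect of over 20% in size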
Target sequence (P00811 whole entry, looked up): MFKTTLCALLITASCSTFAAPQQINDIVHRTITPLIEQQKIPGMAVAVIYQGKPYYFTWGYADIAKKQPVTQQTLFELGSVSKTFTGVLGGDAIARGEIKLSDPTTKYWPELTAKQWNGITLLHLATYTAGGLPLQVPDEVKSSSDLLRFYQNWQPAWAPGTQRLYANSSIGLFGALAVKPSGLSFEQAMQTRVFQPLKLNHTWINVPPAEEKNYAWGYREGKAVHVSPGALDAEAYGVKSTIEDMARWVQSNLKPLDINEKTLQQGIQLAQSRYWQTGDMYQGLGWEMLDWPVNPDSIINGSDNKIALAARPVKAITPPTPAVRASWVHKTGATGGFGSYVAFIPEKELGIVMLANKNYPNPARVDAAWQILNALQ
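20 mM phosphate pH 7.0 + 0.01% (detergent screen) or 0.0001% Triton X-100; 5.3 nM AmpC reagent; cpd preinc 15 min RT; nitrocefin (800 uM stock) to start; A480 q20 s × 4 min; Activity was normalised to no-enzyme and no-compound control wells.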
Sm TGR inh: qHTS Assay for the Inhibitors of Schistosoma Mansoni Peroxiredoxins; 3% of 360,000 active; Schistosoma mansoni thioredoxin glutathione reductase (TGR), Q962Y6; purified TGR, DTNB reduction, TNB absorbance 405 nm; Potency, µM (series often up to 114 µM), without a hit: top-dose activity change, negative = inhibition, actives largely listed as inhibitors; also: nearly all actives have a fitted effect of over 60% in size
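First, TGR (20 nM dispensed) and NADPH were mixed with compound. Second, a 15 min room-temperature incubation followed. Third, further NADPH and then DTNB were added to start the reaction. Finally, TNB absorbance was monitored kinetically.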
AmpC inh detg: qHTS Inhibitors of AmpC Beta-Lactamase (assay with detergent) | 0.041% of 370,000 active | AmpC hydrolysis of nitrocefin, absorbance 480 nm, 0.01% Triton | Potency, µM (top dose mostly 114 µM), without a hit: at the highest dose activity change, negative = inhibition, usual class: inhibitors | AID 485294, 2010 | P00811;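 also: 0% = no-compound wells and -100% = no-enzyme wells; nearly all actives have a fitted effect of over 25% in size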
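20 mM phosphate pH 7.0 + 0.01% (detergent screen) or 0.0001% Triton X-100; 5.3 nM AmpC reagent; cpd preinc 15 min RT; nitrocefin (800 uM stock) to start; A480 q20 s × 4 min; Activity was normalised to no-enzyme and no-compound control wells.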
* hit, by the source's call; ? = inconclusive; nt = no result given; [ ] = another dose, or the depositor's remark. Only some compounds are listed: those with a hit (about 3.3% of all), similar ones and a draw of the others. Calls follow the shape of the dose curve; as a rule, active = well fitted curve in the direction sought with a large enough effect; inconclusive = small, poorly fitted or top-dose-only effect, or another doubt; inactive = no such curve, though single readings can be large; an effect the other way counts as inactive or inconclusive. Unless noted, % is scaled to controls: 0 for no effect and ±100 for the full control effect; potency is read from the fitted curve at half-maximal effect.

SMILES	AmpC inh no detg	Sm TGR inh	AmpC inh detg
COC(=O)CCC(NC(=O)c1cc(-c2ccc3c(c2)OCCO3)oc1C)C(=O)OC (configuration not stated)	71%	?	-8%
Cn1nnc2c(N3CCCCC3)ncnc21	nt	57%	-1%
CCCn1c(CN2CCN(C(=O)c3ccco3)CC2)nc2cc(S(=O)(=O)N(C)C)ccc21	173%	28µM*	-11%
CCc1ccc2[nH]c(=O)c(C(c3nnnn3Cc3ccccc3)N3CCOCC3)cc2c1 (configuration not stated)	-8%	0%	?
Fc1ccc(C2CC(c3ccccc3)n3ncnc3N2)cc1 (configuration not stated)	-14%	-6%	-2%
Cn1nnc(NC(=S)NC(=O)c2cc3ccccc3o2)n1	-16%	25µM*	-11%
O=C(NC1CCCCC1)c1ccc(CS(=O)Cc2ccc(Cl)cc2)o1 (configuration not stated)	32%	45µM*	2%
O=S1(=O)C=C(Sc2nc3ccccc3s2)c2ccccc21	?	2.2µM*	-7%
CCC(=O)Nc1ccc2nc(SCCOc3ccc(C)cc3OC)sc2c1	nt	0%	15%
CO[C@@]1(NC(=O)Cc2cccs2)C(=O)N2C(C(=O)O)=C(COC(N)=O)CS[C@@H]21	-41%	35µM*	40µM*
COc1ccc(NC(=O)N2CCN(Cc3nc4ccc(C)cc4o3)CC2)cc1OC	nt	-2%	4%
COc1cccc(NC(=O)c2ccc3c(c2)OCO3)c1	-19%	0%	-10%
Cc1ccc(C)c(NC(=O)c2ccc(CN3CC(=O)N4CCCCC4C3=O)cc2)c1 (configuration not stated)	nt	-2%	26%
COc1ccc(-c2cccc(NS(=O)(=O)c3ccc(C)s3)c2)nn1	nt	5%	20%
CCOC(=O)c1cnc2c(F)ccc(F)c2c1Sc1ccccc1	-15%	16µM*	-7%
CCC[n+]1c2ccccc2cc2ccccc21	-22%	?	?
O=S(=O)(CCc1ccncc1)C1Cc2cccc3cccc1c23 (configuration not stated)	-16%	35µM*	1%
Cc1ccc(-c2nn(-c3ccccc3)cc2CO)o1	-7%	45µM*	-3%
COC(=O)c1ccsc1NC(=O)CCS(=O)(=O)c1ccc(Cl)cc1	-23%	?	-2%
CC(C)(C)c1ccc(-c2noc(CCC(=O)Nc3cccc(Cl)c3)n2)cc1	nt	13%	14%
O=c1[nH]c2ccc(NCc3ccccc3OCc3ccc(Cl)cc3)cc2[nH]1	-18%	?	3%
Cc1cc(/C=N/NC(N)=S)c(C)n1-c1ccc(Cl)c(Cl)c1	?	5%	-2%
CCOc1ccc2cc(C3CC(c4ccco4)=NN3S(=O)(=O)c3ccccc3)c(Cl)nc2c1 (configuration not stated)	?	-3%	2%
COc1cccc(Nc2nc(-c3ccccc3)c3cc(C)ccc3n2)c1	nt	14%	15%
CCc1cc2c(cc3c(=O)n(CC(=O)NC(C)C)nc(CC)n32)s1	nt	11%	20%
SMILES	AmpC inh no detg	Sm TGR inh	AmpC inh detg
CCN1CCN(Cc2c(O)ccc3c2O/C(=C\c2ccccc2)C3=O)CC1	-4%	45µM*	3%
COC(C[C@H](O)CC(=O)[C@H](C)OCc1ccccc1)OC	-10%	45µM*	-12%
O=C(c1ccco1)N1CCn2cccc2C1c1ccccc1 (configuration not stated)	-1%	35µM*	-2%
O=C(c1ccco1)N1N=C(c2cccs2)CC1c1ccco1 (configuration not stated)	-5%	-15%	-5%
COc1ccc(-c2nc(C#N)c(N3CCCCCC3)o2)cc1	7.1µM*	2%	9%
CCOc1ccccc1CN1CCc2nc(N3CCN(C)CC3)ncc2C1	nt	1%	13%
Cc1ccc(-c2noc(-c3ccc(NC4CCCC4)c([N+](=O)[O-])c3)n2)cc1	nt	-8%	-2%
Cc1c(CCNC(=O)C(C)(C)C)sc2nc(-c3ccc(F)cc3)nn12	nt	7%	-2%
Cc1cc(C)cc(NC(=O)Cc2ccc(S(=O)(=O)N3CCCC3)s2)c1	-21%	-3%	1%
CCOc1ccc(NC(=O)CCS(=O)(=O)c2cc3c4c(c2)CCN4C(=O)CC3)cc1	nt	-5%	2%
CC(=O)C1=C(C)OC(N)=C(C#N)C1c1cc2cc(C)c(C)cc2nc1Cl (configuration not stated)	0.32µM*	0%	1%
CCOC(=O)c1ccc(N2C(=O)c3n[nH]c(C)c3C2c2cccc(Br)c2)cc1 (configuration not stated)	nt	-10%	-2%
COc1ccc(NC(=O)Cn2c(CCC(=O)O)ccc2-c2ccccc2)cc1	-15%	-19%	3%
COc1ccc(OCCCN2CCCCCC2)cc1	36%	0%	-4%
Cn1cc(Cl)c(C(=O)Nc2cccc(Cl)c2Cl)n1	7.1µM*	0%	2%
COC(=O)C1=C(C)N(CCc2ccc(OC)c(OC)c2)C(=O)C1	49%	0%	-3%
COc1ccccc1NC(=O)CSC1CC(=O)N(c2ccc3c(c2)OCO3)C1=O (configuration not stated)	-10%	13µM*	3%
COc1ccc(-n2c(/C=C/c3ccccc3F)nc3cc(OC)c(OC)cc3c2=O)cc1Cl	nt	-1%	-1%
Cc1ccc(N2C(=O)NC(=O)/C(=C/c3ccc(OC(=O)c4cccs4)cc3)C2=O)cc1	-49%	35µM*	-1%
CCc1ccc(N2C(=O)NC(=O)/C(=C\c3cccn3CCOc3ccc(C(C)C)cc3)C2=O)cc1	-48%	?	-14%
CCc1ccc(N2C(=O)NC(=O)/C(=C/c3ccsc3)C2=O)cc1	-39%	-18%	0%
CCC(C(=O)NCc1ccco1)N(C(=O)CNS(=O)(=O)c1ccccc1)c1ccc(F)cc1 (configuration not stated)	-9%	6%	1%
O=C(NN1C(=O)/C(=C/C=C/c2ccco2)SC1=S)c1ccccc1O	16µM*	2.8µM*	4%
CCN=C1S/C(=C\c2ccc(Sc3ccc(Cl)cc3)o2)C(=O)N1CC	-11%	45µM*	-9%
